Molecules are shown by their SMILES. For part of these data: Results with a measured potency or affinity are listed apart. The source made the active and inactive calls.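 How the source made its calls, unless noted: active means calcium signal cut by more than 3 SD below the full-agonist control yet still positive, in both repeats and the earlier primary screen; inactive means the rest.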

In assay [1] the test system is TRPC4 beta (transient receptor potential cation channel C4), mouse. In words: TRPC4 cation channel opening, retest – cell-based, Fluo4 calcium, HEK293 TRPC4beta/mu-opioid, duplicates, 10 µM, confirmation (AID 2426;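 active means fluorescence ratio normalized to control raised more than 50% in primary screen plus both repeat runs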;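 on activation: percent rise of integrated ratio over buffer wells lacking compound which define 0%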). As to conditions: Fluo4 calcium fluorescence, at 10 µM; stronger effect = higher value.
Assay [2] relates to transient receptor potential cation channel C4 beta (TRPC4), mouse. The assay is described as follows: TRPC4 cation channel opening, second retest – cell-based, second round, Fluo4, HEK293 TRPC4beta/mu-opioid, 1 µM, confirmation (AID 2461;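 active means primary screen active and over 50% activation in each of two duplicate runs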;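 on activation: 0% = wells without test compound as baseline of integrated fluorescence ratio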). The conditions noted are these: Fluo4 calcium fluorescence, at 1 µM; stronger effect = higher value.
Assay [3] has as its system TRPC4 (transient receptor potential cation channel C4 beta), mouse. The assay is described as follows: potentiation of DAMGO EC20 TRPC4 response – cell-based, second round, Fluo-4, HEK293 TRPC4beta/mu-opioid, 1 µM, confirmation (AID 2554;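 active means primary screen hit whose fluorescence ratio, in both repeats, exceeds the weak agonist control mean by 3 SD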). As to conditions: DAMGO EC20, Fluo-4 calcium flux, at 1 µM; stronger effect = higher value. (In general: A change in cytosolic calcium serves as a functional read-out for many receptors and channels.)

In assay [4] the test system is TRPC4 beta (transient receptor potential cation channel C4), mouse. The assay is described as follows: potentiation of DAMGO EC20 TRPC4 response – cell-based, Fluo-4, HEK293 TRPC4beta/mu-opioid, confirmation (AID 2555;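 active means primary screen hit whose calcium fluorescence ratio, in both repeats, exceeds the weak agonist control mean by 3 SD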). The conditions noted are these: DAMGO EC20, Fluo-4 calcium flux, at 10 µM; stronger effect = higher value.
In assay [5] the target is Short transient receptor potential channel 4 (Mus musculus) (UniProt Q9QUQ5). In words: blockers of DAMGO-evoked TRPC4 calcium flux – cell-based, Fluo4, HEK293 TRPC4beta/mu-opioid, confirmation (AID 2636). The conditions noted are these: at 10 µM; stronger effect = higher value.
Sequence of Short transient receptor potential channel 4 (Mus musculus) (Q9QUQ5 whole entry, looked up): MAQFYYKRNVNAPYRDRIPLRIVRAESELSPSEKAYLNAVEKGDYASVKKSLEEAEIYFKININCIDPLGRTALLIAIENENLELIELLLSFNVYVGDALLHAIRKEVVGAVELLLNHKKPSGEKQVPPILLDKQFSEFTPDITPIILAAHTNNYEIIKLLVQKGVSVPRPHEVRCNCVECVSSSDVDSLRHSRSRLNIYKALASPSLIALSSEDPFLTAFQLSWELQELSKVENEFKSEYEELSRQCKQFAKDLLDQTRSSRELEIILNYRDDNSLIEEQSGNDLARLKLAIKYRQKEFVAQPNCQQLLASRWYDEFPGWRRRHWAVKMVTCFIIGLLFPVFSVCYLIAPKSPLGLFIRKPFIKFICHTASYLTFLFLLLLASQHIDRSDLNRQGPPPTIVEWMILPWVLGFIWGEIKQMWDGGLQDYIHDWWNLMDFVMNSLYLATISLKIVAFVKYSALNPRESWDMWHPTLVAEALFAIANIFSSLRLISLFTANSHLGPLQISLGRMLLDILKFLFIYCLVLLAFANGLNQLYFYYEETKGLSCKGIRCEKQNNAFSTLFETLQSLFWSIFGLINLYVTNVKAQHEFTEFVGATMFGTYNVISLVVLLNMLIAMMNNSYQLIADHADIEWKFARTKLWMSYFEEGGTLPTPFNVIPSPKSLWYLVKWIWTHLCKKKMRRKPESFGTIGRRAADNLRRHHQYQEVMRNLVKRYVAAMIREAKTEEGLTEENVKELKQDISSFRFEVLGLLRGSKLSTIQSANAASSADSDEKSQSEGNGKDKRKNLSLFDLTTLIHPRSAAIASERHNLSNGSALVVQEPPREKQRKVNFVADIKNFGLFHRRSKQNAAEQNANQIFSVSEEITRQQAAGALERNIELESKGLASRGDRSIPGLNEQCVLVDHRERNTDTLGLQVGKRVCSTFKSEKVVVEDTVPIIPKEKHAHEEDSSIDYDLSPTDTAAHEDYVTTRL
Assay [6] shares this target. In words: blockers of DAMGO-evoked TRPC4 calcium flux – cell-based, second round, Fluo4, HEK293 TRPC4beta/mu-opioid, 1 µM, confirmation (AID 2637;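 active means calcium signal ratio cut to more than 3 SD under the fully stimulated control mean yet still positive, in both repeats and the primary screen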). The conditions noted are these: at 1 µM; stronger effect = higher value.
Assay [7] has the same target. The assay is described as follows: potentiation of DAMGO-evoked TRPC4 calcium signal – cell-based, HEK293 TRPC4/mu-opioid, Fluo-4 calcium, EC20 DAMGO, dose response (AID 434941;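 active means earlier screen potentiator hit that boosts the TRPC4 ion channel at some dose, with a dose response; inactive means no potentiation, no dose response, or not a prior hit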;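 further: calcium entry triggered by an EC20 dose of DAMGO at the co-expressed mu-opioid receptor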).
The target is the same in assay [8]. In words: block of DAMGO-driven TRPC4 calcium entry – cell-based, HEK293 TRPC4/mu-opioid, Fluo-4 calcium, dose response (AID 434942;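 active means primary screen inhibitor hit that blocks the TRPC4 channel at some tested dose, yielding a dose curve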).
For assay [9], the target named is Short transient receptor potential channel 6 (Mus musculus) (UniProt Q61143). The assay is described as follows: TRPC6 blockade by TRPC4 inhibitor hits – cell-based, HEK293, membrane potential dye, duplicate, selectivity assay for TRPC4 inhibitor project, confirmation (AID 434948;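 active means active in primary screen and both duplicates, each dropping signal beyond three positive-control SD with fluorescence still positive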). The conditions noted are these: HEK293 TRPC6, membrane potential dye fluorescence, at 10 µM, stimulated with maximal-effect acetylcholine; stronger effect = higher value.
Sequence of Short transient receptor potential channel 6 (Mus musculus) (Q61143 whole entry, looked up): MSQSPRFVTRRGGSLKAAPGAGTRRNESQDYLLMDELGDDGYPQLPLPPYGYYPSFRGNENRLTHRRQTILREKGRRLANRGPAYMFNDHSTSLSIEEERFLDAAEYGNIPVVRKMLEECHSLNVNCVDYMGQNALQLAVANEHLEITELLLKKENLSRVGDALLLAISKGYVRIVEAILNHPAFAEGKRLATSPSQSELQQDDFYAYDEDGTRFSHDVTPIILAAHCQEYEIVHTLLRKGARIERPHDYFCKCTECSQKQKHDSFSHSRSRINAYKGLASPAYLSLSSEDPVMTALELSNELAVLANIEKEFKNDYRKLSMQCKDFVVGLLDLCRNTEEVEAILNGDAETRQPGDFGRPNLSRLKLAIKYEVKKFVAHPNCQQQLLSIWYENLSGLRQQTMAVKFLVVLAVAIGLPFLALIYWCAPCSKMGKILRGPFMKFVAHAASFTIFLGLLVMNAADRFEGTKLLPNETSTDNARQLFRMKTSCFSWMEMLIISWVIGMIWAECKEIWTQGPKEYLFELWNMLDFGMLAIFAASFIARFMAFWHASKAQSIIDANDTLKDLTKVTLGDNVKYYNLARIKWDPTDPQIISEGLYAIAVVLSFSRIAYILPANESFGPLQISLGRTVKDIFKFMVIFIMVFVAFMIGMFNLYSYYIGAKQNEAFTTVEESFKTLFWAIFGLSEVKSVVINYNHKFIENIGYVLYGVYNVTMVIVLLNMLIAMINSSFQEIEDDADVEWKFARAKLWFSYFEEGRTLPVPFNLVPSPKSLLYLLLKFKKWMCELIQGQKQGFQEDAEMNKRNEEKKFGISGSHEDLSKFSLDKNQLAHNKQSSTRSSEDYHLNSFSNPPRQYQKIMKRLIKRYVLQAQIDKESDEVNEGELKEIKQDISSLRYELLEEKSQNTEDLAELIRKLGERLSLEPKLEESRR

Assay [10] shares this target. In words: TRPC6 opening by TRPC4 activator hits – cell-based, HEK293, membrane potential dye, duplicate, selectivity assay for TRPC4 activator project, confirmation (AID 434950;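 active means membrane potential signal rise above negative control mean plus 3 SD in both duplicates, also active in the earlier TRPC4 screen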;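 on activation: 0% = buffer only wells and 100% = acetylcholine maximal-effect wells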). As to conditions: HEK293 TRPC6, membrane potential fluorescence, at 10 µM; activation: stronger effect = higher value; outcome: activation.
For assay [11] the target is unchanged. The assay is described as follows: positive modulators of mouse TRPC6 channel – HEK293 cells, membrane potential dye, duplicate, selectivity assay for TRPC4 potentiator project, confirmation (AID 434952;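 active means compound raising the membrane signal above positive-control mean plus 3 SD in both repeats, and a primary screen hit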). As to conditions: HEK293 TRPC6, membrane potential dye fluorescence, at 10 µM, maximal acetylcholine added after compound; stronger effect = higher value.
For assay [12], the target named is Short transient receptor potential channel 4 (Mus musculus) (UniProt Q9QUQ5). The assay is described as follows: calcium flux activators in TRPC4/5HT1a cells, counter-screen for TRPC4 activator project, cell-based, second counter screen, HEK293 TRPC4/5HT1a, Fluo-4 (AID 434977;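 active means calcium signal rise above buffer-control mean plus 5 SD in both duplicates, and also a hit in the primary screen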;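 on activation: plate controls were assay buffer for no effect and maximal serotonin response for full effect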). The conditions noted are these: Fluo-4 calcium flux, at 10 µM; stronger effect = higher value.
Assay [13] can be described thus: serotonin-gated TRPC4 signal block – cell-based, second counter screen, HEK293 TRPC4/5HT1a, Fluo-4, counter-screen for TRPC4 inhibitor project, confirmation (AID 434978;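 active means primary screen active whose calcium signal fell more than 3 SD beyond the full-serotonin control mean in both duplicate plates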;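 further: serotonin given first at submaximal then at maximal dose after compound preincubation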). The conditions noted are these: Fluo-4 calcium flux, at 10 µM, serotonin added to trigger calcium flux; stronger effect = higher value.
The test system of assay [14] is TRPC4 (mouse), co-expressed with 5HT1a in HEK293. The assay is described as follows: enhancement of serotonin-evoked TRPC4 response – cell-based, second counter screen, HEK293 TRPC4/5HT1a, Fluo-4, counter-screen for TRPC4 potentiator project, confirmation (AID 434979;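 active means signal rise over 3 SD above mean of control wells given weak agonist, in both repeats and first screen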). As to conditions: Fluo-4 calcium flux, at 10 µM, serotonin added at its EC20 dose; stronger effect = higher value.

The nature of assay [15]: nonspecific calcium rise without TRPC4 – cell-based, HEK293 mu-opioid receptor line, counter-screen for TRPC4 activator project, confirmation (AID 449723;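 active means hit in primary screen, with calcium signal over 5 SD above buffer well mean in both duplicates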;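 further: counter screen cells carry the mu-opioid receptor alone and lack TRPC4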). The conditions noted are these: HEK293 mu-opioid cells, Fluo-4 calcium fluorescence, at 10 µM; stronger effect = higher value. A general note: Counterscreens check selectivity or assay interference.
Assay [16] in a line: nonspecific potentiation of DAMGO calcium response – cell-based, HEK293 mu-opioid receptor line, counter-screen for TRPC4 allosteric potentiator project, confirmation (AID 449724;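 active means calcium signal rise more than 3 SD above the low-dose agonist control mean, in both duplicate plates and the primary screen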;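 further: HEK293 cells carrying mu-opioid receptor only with no TRPC4 channel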). The conditions noted are these: HEK293 mu-opioid receptor cells, Fluo-4 calcium flux, at 10 µM, compound added before EC20 DAMGO stimulus; stronger effect = higher value.

Regarding `O=C(COc1ccccc1)NNC(=S)NC(=O)c1ccc(Cl)cc1Cl`, the activation was 63% (active) in [1] and 44.7% (active) in assay [12]. The result in assay [2], in [3], in assay [4], in assay [5], in [6] and in assay [7] was inactive. The outcome in assay [8], in assay [9], in assay [10], in assay [11], in assay [13] and in assay [14] was inactive. For the same compound, the result in [15] and in [16] was inactive.

On to `Cc1ccc(C)c(CN2CCC(CNC(=O)CCc3nnc4ccc(N5CCCCC5)nn34)CC2)c1`, for which the activation in assay [1] was 157% (active); in [2], 92% (active). The result in [3], in assay [4], in [5], in [6], in assay [7] and in assay [8] was inactive. Besides, the call in assay [9], in assay [10], in assay [11], in assay [12], in assay [13] and in [14] was inactive. Also, the result in [15] and in assay [16] was inactive.

Regarding `COc1ccc(CCN(C)CCC(=O)Nc2c(C)cc(C)cc2C)cc1OC`, the result in [1], in assay [2], in assay [3], in [4], in assay [5] and in assay [6] was inactive. For the same compound, the outcome in assay [7], in assay [8], in assay [9], in [11], in assay [13] and in assay [14] was inactive. Further, the outcome in assay [15] and in assay [16] was inactive. In addition, the results for the activation in [10] and in [12] were 48.5% (active) and 58.1% (active), respectively.

For `Cc1cc(C)c(CN2CCN(Cc3ccc(C)o3)C(CCO)C2)c(-n2cccn2)c1` (stereo not given), the activation was 75% (active) in assay [1] and 73% (active) in [10]. The result in [2], in assay [3], in [4], in assay [5], in assay [6] and in [7] was inactive. Further, the outcome in [8], in assay [9], in [11], in [12], in assay [13] and in assay [14] was inactive. In addition, the result in [15] and in assay [16] was inactive.

Take `Cc1onc(-c2c(F)cccc2Cl)c1C(=O)N1CCN(c2ncc(Br)cn2)CC1`: the activation in assay [1] was 109% (active); in assay [10], 42.5% (active); in [12] it was 37.9% (active). Besides, the result in [2], in assay [3], in assay [4], in [5], in assay [6] and in assay [7] was inactive. The result in assay [8], in assay [9], in assay [11], in [13], in [14] and in assay [15] was inactive. In [16], the outcome was inactive.

As to `CCN(CC)CCCOc1ccc(Cl)c(Cl)c1`, the outcome in assay [1], in assay [2], in assay [5], in assay [6], in assay [7] and in assay [8] was inactive. Also, the call in assay [9], in assay [11], in [13], in assay [15] and in assay [16] was inactive. Moreover, the potentiation in assay [3] is 31% (active); in assay [4] it was 33% (active); in assay [14], 21.3% (active). Also, the activation in [10] was 48% (active); in assay [12] it was 17.9% (active).

On to `COc1ccc(-c2nc(CN3CCC(C(=O)NC4CCCC4)CC3)c(C)o2)cc1OC`, for which the activation in assay [1] is 152% (active); in assay [2], 70% (active); in [10], 57% (active). Also, the result in [3], in assay [4], in assay [5], in assay [6], in assay [7] and in assay [8] was inactive. Moreover, the compound was classed as inactive in assay [9], in assay [11], in assay [12], in assay [13], in [14] and in assay [15]. In addition, the outcome in [16] was inactive.

As to `CCCN(CCC)CCCNc1ccc2nnc(-c3ccc(F)cc3)n2n1`, the values for the activation in assay [1] and in assay [12] were 92% (active) and 41.2% (active), respectively. Moreover, the outcome in assay [2], in [3], in assay [4], in assay [5], in assay [6] and in [7] was inactive. Also, the result in assay [8], in [9], in assay [10], in assay [11], in assay [13] and in [14] was inactive. Also, the result in [15] and in [16] was inactive.

In the case of `O=C(COc1ccc(Br)cc1CNC1CCCC1)Nc1ccccc1`, the activation in assay [1] was 175% (active); in assay [10] it was 29.5% (active). Moreover, the result in assay [2], in assay [3], in [4], in assay [5], in [6] and in assay [7] was inactive. In addition, the outcome in [8], in assay [9], in assay [11], in assay [12], in assay [13] and in [14] was inactive. The result in assay [15] and in assay [16] was inactive.

`Cc1ccc(-n2cc(CNCC3CC(=O)N(C4CC4)C3)c(-c3cccc(C)c3)n2)cc1` (stereo not given): the activation was 165% (active) in assay [1] and 52.5% (active) in assay [10]. Besides, the outcome in [2], in [3], in assay [4], in assay [5], in assay [6] and in assay [7] was inactive. In addition, the result in assay [8], in assay [9], in assay [11], in [12], in [13] and in assay [14] was inactive. Also, the result in assay [15] and in assay [16] was inactive.

Regarding `O=C(CCC1CCCC1)c1c(O)c2ccccc2oc1=O`, the activation is 222% (active) in [1], 25% (active) in assay [10], 19.6% (active) in [12] and 51.5% (active) in assay [15]. In addition, the outcome in assay [2], in assay [3], in assay [4], in assay [5], in assay [6] and in [7] was inactive. Moreover, the result in [8], in [9], in [11], in assay [13], in assay [14] and in assay [16] was inactive.

`CN(C)CCCN(C(=O)c1ccc(S(=O)(=O)N(C)C2CCCCC2)cc1)c1nc2ccc(F)cc2s1`: the results for the activation in assay [1] and in assay [12] were 155% (active) and 5.36% (active), respectively. Further, the outcome in [2], in assay [3], in [4], in assay [5], in assay [6] and in [7] was inactive. For the same compound, the result in assay [8], in assay [9], in assay [10], in [11], in assay [13] and in assay [14] was inactive. The result in [15] and in [16] was inactive.

Take `Cc1cc(C)cc(C(=O)N(CCc2ccccc2)C2=CC3CCC(C2)N3C)c1` (stereo not given): the activation was 86% (active) in [1], 57% (active) in [2] and 67% (active) in assay [10]. Further, the result in assay [3], in assay [4], in assay [5], in [6], in assay [7] and in assay [8] was inactive. The compound was called inactive in assay [9], in assay [11], in [12], in assay [13], in assay [14] and in [15]. Further, the result in [16] was inactive.

As to `Cc1nc(/N=C(\N)NC(=O)NC2CCCCC2)nc2ccccc12`, the activation was 99% (active) in [1], 66% (active) in assay [2] and 36.2% (active) in assay [12]. The result in assay [3], in assay [4], in assay [5], in [6], in [7] and in [8] was inactive. The result in assay [9], in assay [10], in [11], in assay [13], in assay [14] and in [15] was inactive. In addition, in assay [16], the result was inactive.

For `COc1ccc(C(=O)NC(=S)NNC(=O)c2c(-c3ccccc3)noc2C)cc1OC`, the outcome in assay [1], in assay [2], in [3], in assay [4], in assay [5] and in [6] was inactive. Moreover, the result in assay [7], in assay [8], in assay [9], in assay [11], in assay [13] and in assay [14] was inactive. Also, the result in assay [15] and in assay [16] was inactive. Further, the activation in assay [10] is 39% (active); in assay [12] it was 24.4% (active).
